Several values for one entry are separate records, joined by “and”; a condition that tells them apart may be missing. Equal entries are not always repeated. Out of some 5,500 compounds screened, about 2,000 (36%) were called active. Inconclusive results (about 18%) are left out. Cut-off read from the data, not from the text of the source: active = normalized growth mostly below about 0.91 (no sharp cut-off); inconclusive = no clear call, values can overlap the other calls; inactive = mostly above about 0.92. This is one part of the list.
Assay: chemical genetic growth profiling, strain panel (AID 1159580);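 note: tested at 20 µM; growth read once vehicle control cultures reached saturation at 30 °C; 1 = growth at the plate median or of vehicle wells; lower values mean less growth of the strain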
Conditions: S. cerevisiae deletion strains, growth OD

Measured: normalized growth

NCCc1ccc(O)cc1
inactive: locus YAL021C, strain ccr4, hits give low values 0.995 | locus YAL026C, strain drs2, hits give low values 0.963 | locus YAL030W, strain snc1, hits give low values 0.989 | locus YAL040C, strain CLN3, hits give low values 0.988 | locus YBL061C, strain skt5, hits give low values 0.975 | locus YBR009C, strain hhf1, hits give low values 0.985 | locus YBR021W, strain FUR4, hits give low values 0.97 | locus YBR023C, strain chs3, hits give low values 0.98 | locus YBR171W, strain sec66, hits give low values 0.957 | locus YBR229C, strain ROT2, hits give low values 0.999 | locus YBR231C, strain swc5, hits give low values 0.961 | locus YBR279W, strain paf1, hits give low values 0.983 | locus YCL011C, strain gbp2, hits give low values 0.997 | locus YCL016C, strain dcc1, hits give low values 1.01 | locus YCL029C, strain bik1, hits give low values 1.01 | locus YCL061C, strain MRC1 (second series), hits give low values 1.01 | locus YCL069W, strain vba3, hits give low values 0.99 | locus YCR088W, strain abp1, hits give low values 0.972 | locus YDL005C, strain med2, hits give low values 0.972 | locus YDL035C, strain GPR1, hits give low values 1.01 | locus YDL040C, strain nat1, hits give low values 0.984 | locus YDL074C, strain BRE1, hits give low values 0.99 | locus YDL101C, strain DUN1, hits give low values 1 | locus YDL185W, strain tfp1, hits give low values 1 | locus YDL192W, strain arf1, hits give low values 1 | locus YDR001C, strain nth1, hits give low values 0.975 | locus YDR069C, strain doa4, hits give low values 0.945 | locus YDR101C, strain arx1, hits give low values 0.991 | locus YDR137W, strain rgp1, hits give low values 0.981 | locus YDR150W, strain NUM1, hits give low values 1.01 | locus YDR159W, strain sac3, hits give low values 0.905 | locus YDR162C, strain NBP2, hits give low values 1.01 | locus YDR195W, strain ref2 0.928 | locus YDR297W, strain sur2, hits give low values 0.978 | locus YDR318W, strain mcm21, hits give low values 0.997 | locus YDR334W, strain swr1, hits give low values 0.967 | locus YDR335W, strain msn5, hits give low values 0.983 | locus YDR363W, strain ESC2, hits give low values 1.01 | locus YDR388W, hits give low values 1 | locus YDR392W, strain spt3, hits give low values 0.935 | locus YDR502C, strain sam2, hits give low values 0.989 | locus YEL003W, strain gim4, hits give low values 0.969 | locus YEL037C, strain rad23, hits give low values 0.977 | locus YEL061C, strain CIN8 (second series), hits give low values 0.975 | locus YEL061C, strain CIN8, hits give low values 1 | locus YER002W, strain NOP16, hits give low values 0.994 | locus YER015W, strain faa2, hits give low values 0.994 | locus YER016W, strain bim1, hits give low values 0.985 | locus YER110C, hits give low values 0.993 | locus YER111C, strain swi4, hits give low values 0.981 | locus YER155C, strain BEM2 (second series), hits give low values 0.951 | locus YER155C, strain BEM2, hits give low values 1.01 | locus YER167W, strain BCK2, hits give low values 1 | locus YFR010W, strain ubp6, hits give low values 0.957 | locus YGL078C, strain dbp3, hits give low values 0.994 | locus YGL086W, strain mad1, hits give low values 0.966 | locus YGL167C, strain pmr1, hits give low values 0.972 | locus YGL173C, strain kem1, hits give low values 0.964 | locus YGL227W, strain vid30, hits give low values 0.978 | locus YGL240W, strain doc1, hits give low values 0.96 | locus YGL248W, strain PDE1, hits give low values 1.01 | locus YGL253W, strain hxk2, hits give low values 0.972 | locus YGR078C, strain PAC10, hits give low values 1.01 | locus YGR135W, strain pre9, hits give low values 0.997 | locus YGR229C, strain SMI1, hits give low values 1.01 | locus YGR252W, strain gcn5, hits give low values 1.01 | locus YHR013C, strain ard1, hits give low values 0.97 | locus YHR027C, strain rpn1, hits give low values 0.99 | locus YHR030C, strain SLT2, hits give low values 1 and 0.976 | locus YHR079C, strain IRE1 (second series), hits give low values 0.994 | locus YHR079C, strain IRE1, hits give low values 0.976 | locus YHR094C, strain hxt1, hits give low values 1.01 | locus YHR129C, strain ARP1, hits give low values 1.01 | locus YHR142W, strain chs7, hits give low values 0.982 | locus YHR200W, strain rpn10, hits give low values 1.03 | locus YIL066C, strain RNR3, hits give low values 1.01 | locus YIL073C, strain SPO22, hits give low values 0.985 | locus YIL125W, strain kgd1, hits give low values 0.985 | locus YIR030C, strain dcg1, hits give low values 0.996 | locus YJL092W, strain hpr5, hits give low values 0.973 | locus YJL095W, strain BCK1 (second series), hits give low values 0.978 | locus YJL095W, strain BCK1, hits give low values 1.01 and 0.995 | locus YJL115W, strain asf1, hits give low values 0.963 | locus YJL129C, strain trk1, hits give low values 0.967 | locus YJL134W, strain LCB3, hits give low values 1.01 | locus YJL154C, strain vps35, hits give low values 0.975 | locus YJL164C, strain tpk1, hits give low values 0.998 | locus YJL166W, strain qcr8, hits give low values 0.986 | locus YJL168C, strain set2, hits give low values 1 | locus YJL187C, strain SWE1 (second series), hits give low values 1.01 | locus YJL187C, strain SWE1, hits give low values 0.984 | locus YJR043C, strain POL32, hits give low values 1.02 | locus YJR066W, strain TOR1, hits give low values 0.932

Source: PubChem BioAssay AID1159580 (chemical genetic matrix, 2015)
